# Laboratory results from PubChem BioAssay (NCATS).
# Records with an inconclusive call do not appear. A number with no mark means an inactive call. Calls of active or inactive are those of the source. The call rests on the fitted dose curve; in most records, active means well fitted inhibition curve with a large enough effect; inconclusive means small, poorly fitted or top-dose-only effect; inactive means flat fitted curve, though single readings scatter.
# Target: Calcium and integrin-binding protein 1 (Homo sapiens) (UniProt Q99828)
# Experiment: Primary qHTS for Identification of Calcium Integrin Binding Protein 1 (CIB1) Competitor (AID 1508620); further: top concentration of the series differs between compounds
# Details: CIB1-GST / FITC-alphaIIb peptide fluorescence polarization; series mostly up to 114 µM; activity change, negative = inhibition: at the top concentration
# Summary of the method: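 Fluorescence polarization competition: GST-tagged CIB1 (1 uM final) preincubated with compound 15 min at room temperature, then FITC-labelled alphaIIb peptide (100 nM final) added. After 15 min at room temperature, polarization read at Ex 480/Em 540.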
# On the % scale 0 is the no-effect control and ±100 the full control effect.
# Sequence of Calcium and integrin-binding protein 1 (Homo sapiens) (Q99828 whole entry, looked up): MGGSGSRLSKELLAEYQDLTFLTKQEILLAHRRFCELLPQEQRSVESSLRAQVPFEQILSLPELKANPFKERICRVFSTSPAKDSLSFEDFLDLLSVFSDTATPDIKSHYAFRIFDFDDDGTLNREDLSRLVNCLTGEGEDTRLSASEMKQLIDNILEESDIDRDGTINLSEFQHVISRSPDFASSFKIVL
Structure (SMILES),"activity change, negative = inhibition",Potency
Cc1cccc(NS(=O)(=O)c2ccc3c(c2)CCC(=O)N3)c1,-1.52%,–
COc1cccc(NCc2ccc(O)c3ncccc23)n1,11.3%,–
NC(N)=NCCC[C@H](NC(=O)CNC(=O)c1ccccc1)C(=O)Nc1cc(C(F)(F)F)ccc1Cl,1.48%,–
O=C(Nc1ccc2ccccc2c1)Nc1nnc(-c2ccc(F)cc2)s1,-2.18%,–
N#CN1CCC(NC(=O)c2cccc(C(F)(F)F)c2)CC1,-0.282%,–
CCOC(=O)C1CCN(c2ccc(NCc3ccc(-c4ccc(C#N)cc4)o3)cc2)CC1,-6.55%,–
COc1ccc(C2=Nn3c(nnc3-c3ccccc3OC)SC2)cc1OC,-0.827%,–
O=C(Nc1ncc([S+](=O)([O-])N2CCOCC2)s1)c1cccc(Br)c1,-7.16%,–
CCc1ccc(NC(=O)c2[nH]c(C)c(C(C)=O)c2C)cc1S(=O)(=O)Nc1ccc(C#N)cc1,-7%,–
COc1cc(O)c(C(CC(=O)N2CCC(Cc3ccccc3)CC2)c2ccc(OC)c(OC)c2)c(OC)c1 (configuration not stated),4.43% [at 228 µM],–
Cc1ccc(CNc2ncnc3ccc(-c4ccc5c(c4)OCO5)cc23)s1,4.51%,–
O=C(Nc1ncc(Cc2ccc(C(F)(F)F)cc2)s1)c1cccc(-c2ccccc2)c1,-3.4%,–
O=S(=O)(c1ccc(C(F)(F)F)cc1)N1CCN(S(=O)(=O)c2ccc3c(c2)OCCO3)CC1,5.1%,–
Oc1cc(Nc2cccnc2)cc2cccnc12,-5.63%,–
CC(C)Nc1cccc(S(=O)(=O)N2CCCN(S(=O)(=O)c3ccc4c(c3)OCCO4)CC2)c1,-3.99%,–
CCOC(=O)CC(=O)Nc1ncnc2c1C(c1ccccc1)c1c(ccc3ccccc13)O2 (configuration not stated),5.45%,–
COc1cc2c(s1)c1cnn(Cc3ccccc3F)c(=O)c1n2C,5.29%,–
COc1cc(-c2csc(N3CCC(C(N)=O)CC3)n2)cc(OC)c1OC,-1.04%,–
O=C(Nc1ccc(Cl)c(Cl)c1)Nc1ncc(-c2ccncc2)s1,-2.01%,–
O=C(Nc1cccnc1)C1CCCCC1,8.16%,–
COc1cc(F)c(S(=O)(=O)N2CCCN(S(=O)(=O)c3cccc(NC(C)=O)c3)CC2)c(F)c1,-3.02%,–
Cc1cc(C)nc(NC(=S)N2CCN(c3ccc(F)cc3F)CC2)c1,–,inactive
